Assay outcomes as filed in PubChem.
TSHR agonist – agonists of human thyroid stimulating hormone receptor. Potency, µM (series often up to 57.1 µM), actives largely listed as activators. HEK293-CNG-TSHR cells (CNG channel as cAMP sensor), membrane potential dye, cAMP. P16473. 73,000 tested, 0.48% active. AID 926; active = well fitted activation curve with a large enough effect in the main read-out, with a control signal flat, not every such curve was filed as active; inconclusive = small, poorly fitted or top-dose-only effect, or a change in a side signal; inactive = no such curve, though single readings can be large or run the other way; reference of the percent scale not stated here;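 note: the control signal comes from parental cells without the receptor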
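cAMP rise detected as CNG-channel membrane depolarization by fluorescent dye (emission 590 nm), 30 min after compound, following 60 min dye loading containing 100 uM RO 20-1724 at room temperature. Cells: TSHR/CNG HEK 293, with parental CNG HEK 293 as control.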
HBB splicing – hemoglobin beta splicing modulation. HBB splicing reporter cell assay, activation; EGFP reporter with mutant IVS2-654 intron; response scale: normalised to 500 nM splice-correcting PNA. Potency, µM (highest dose often 46.1 µM), actives largely listed as activators. 65,000 tested, 0.06% active
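HeLa cells stably expressing EGFP interrupted by mutant beta-globin intron 2 (IVS2-654), 500/well in 2% FCS. Treated with compound for 2 days at 37C. Splicing correction scored as total well GFP intensity (488 nm excitation, 500-520 nm emission); 500 nM antisense PNA served as control.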
GFP derepression – epigenetic GFP locus derepression in mouse cells | mouse C127i GFP locus derepression, cytometry, 30 h | Potency, µM (doses to about 46.1 µM) | 68,000 tested, 0.09% active
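Murine C127i mammary cells carrying a silenced, stably integrated CMV-driven GFP reporter were treated with compound for 30 hours at 37 C. After PBS washes, GFP-positive cells were counted by laser-scanning microplate cytometry.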
UbGFP stabilizer – inhibits proteasome, raising ubiquitin-GFP reporter fluorescence | AID 526 | Potency, µM (highest dose often 45.9 µM), most hits filed as activators | Ubiquitin-GFP reporter cells, proteasome inhibition, GFP fluorescence; response scale: untreated = 0%, 10 µM MG-132 = 100% | 67,000 tested, under 10 active; active = well fitted activation curve with a large enough effect, not every such curve was filed as active; inconclusive = small, poorly fitted or top-dose-only effect, or another doubt; inactive = no such curve, though single readings can be large or run the other way
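U2OS Ub(G76V)-GFP reporter; O/N plating, 0.5% FBS; cpd 46 uM–2.9 nM, 4 h, 37 °C; GFP+ cell count, 488/515 nm; norm. to basal vs 10 uM MG-132; CRC fit.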
HEK293 cAMP cs – counter-screen for TSHR agonists: cAMP increase in parental HEK293. parental HEK293 CNG cAMP sensor, membrane potential fluorescence. 73,000 tested, 2.5% active. Potency, µM (doses to about 57.1 µM), hits mostly activators. AID 938; note: nearly all actives have a fitted effect of over 55% in size
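Counterscreen for endogenous-receptor signalling: CNG-channel HEK 293 cells report cAMP rise by membrane depolarization. After 60 min dye equilibration with 100 uM RO 20-1724, compounds incubated 30 min before bottom-read fluorescence at 590 nm.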
ERK AVP block – vasopressin-driven ERK pathway inhibition. 72,000 tested, 0.99% active. HEK293-V1b, vasopressin-stimulated pERK AlphaScreen. Potency, µM (top dose mostly 57.5 µM), usual class: inhibitors; note: nearly all actives have a fitted effect of over 55% in size
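V1b-HEK293 cells; cpd 30 min 37C; 25 nM vasopressin 5 min; lyse 10 min; AlphaScreen beads 5 hr RT. Normalized to DMSO basal and 25 nM vasopressin; AC50 by Hill fit.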
Numbers stand for hits; – = inactive; ? = inconclusive; · = no result given; [ ] = another dose, or the depositor's remark. An excerpt weighted towards active compounds, which were near 3.8% of everything screened. Unless noted, calls come from the whole dose curve; as a rule, active = well fitted curve in the direction sought with a large enough effect; inconclusive = small, poorly fitted or top-dose-only effect, or another doubt; inactive = no such curve, though single readings can be large; an effect the other way counts as inactive or inconclusive.

SMILES	TSHR agonist	HBB splicing	GFP derepression	UbGFP stabilizer	HEK293 cAMP cs	ERK AVP block
CCC(C(=O)Nc1cc(C)nn1-c1nc(C)cc(C)n1)c1ccccc1 (stereo not given)	?	–	–	–	16µM	?
COc1cccc(Oc2cn[nH]c2-c2ccc(O)cc2O)c1	?	–[0.369 µM]	–	–	1µM	–
Cc1ccc(-n2nnnc2SCC(=O)NCCC2=CCCCC2)c(C)c1	?	–	–	–	32µM	–
O=C1CSC2=NCN(c3ccc4c(c3)OCO4)CN12	–[11.4 µM]	–[0.0738 µM]	–	–[9.17 µM]	–[11.4 µM]	–
O=C(Nc1ccccc1N1CCN(c2ccc(F)cc2)CC1)c1ccccc1	?	·	–	–	6.3µM	–
Cc1cc(C)n2nc(SCC(=O)c3cc(C)n(-c4cc(C)on4)c3C)nc2n1	?	–	–	–	?	–
CCC(Sc1nnc(C)s1)C(=O)Nc1nccs1 (stereo not given)	?	–	–	–	25µM	?
COc1ccc(OC)c(CNC(=O)C2CCN(S(=O)(=O)N3CCCC3)CC2)c1	–[11.4 µM]	–	–	–	–	–
COc1cccc(Cn2c(=O)c(-c3ccc(Cl)cc3)nc3cnc(OC)nc32)c1	?	–	–[9.22 µM]	–	?	–
COc1ccc(CNc2ccnc(-c3cccnc3)n2)c(OC)c1	?	–	–[9.22 µM]	–	?	–
COC(=O)[C@@]1(Cc2ccc(F)cc2)[C@H]2c3cc(C(=O)N4CCCC4)n(Cc4cc(C)n(C)n4)c3C[C@H]2CN1C(=O)c1ccccc1	?	–	·	·	15.8µM	–
COCC(=O)N1CCC2(CC1)CN(c1ccc(-c3ccccc3)cc1)C2	–	–	–[9.22 µM]	–	–	?
O=P(O)(O)C(O)C(F)(F)C(F)(F)C(F)(F)C(F)F (stereo not given)	?	–	–	–	4µM	–
C[C@@H](C(=O)NCc1nc2ccccc2[nH]1)[C@@H]1C[C@@]1(C)[C@@H](NC(=O)OCc1ccccc1)c1ccccc1	–	–	·	·	–	?
CC(=O)OC[C@@H]1O[C@H](C/C=N\O[C@@H]2O[C@H](COC(C)=O)[C@@H](OC(C)=O)[C@H](OC(C)=O)[C@H]2OC(C)=O)C=C[C@@H]1OC(C)=O	–[11.4 µM]	–[9.22 µM]	·	·	–[11.4 µM]	–[11.5 µM]
COC(=O)[C@@]1(Cc2ccc(F)cc2)[C@H]2c3cc(C(=O)N4CCCC4)n(CCF)c3C[C@H]2CN1C(=O)c1ccccc1	?	–	·	·	?	–
CCC(C(=O)N1CCN(c2cccc(Cl)c2)CC1)c1ccccc1 (stereo not given)	?	–	–	–	25µM	?
CCn1c(SCC(=O)Nc2ccccc2C(=O)OC)nnc1-c1ccoc1C	?	–	–	–	31.6µM	–
COCCNc1nc(C)nc2c1nc(-c1ccccc1)n2CCN1CCCC1	–	–	·	–	–	–
Cc1ccc(Cl)cc1N1CCN(C(c2ccc(C#N)cc2)c2nnnn2C2CCCC2)CC1 (stereo not given)	?	·	–	–	1.3µM	–
COCCn1c(=O)c(-c2cccs2)nc2cnc(N(C)C)nc21	–	–	–[9.22 µM]	–	–	–
COc1ncc2nc(C)c(=O)n(C3CC3)c2n1	–	–	–[9.22 µM]	–	–	–
Cc1cnn(-c2ccc3nnc(-c4ccc(Br)cc4)n3n2)c1	?	–	–	–	10µM	–
NC(N)=NCCCC(=O)O	–[11.4 µM]	–[9.22 µM]	–[9.22 µM]	–[9.17 µM]	–[11.4 µM]	–[11.5 µM]
N#CC1=C(N)S[C@H](C(=O)C23CC4CC(CC(C4)C2)C3)[C@H]1c1ccncc1	1.3µM	–	–	–	–	–
SMILES	TSHR agonist	HBB splicing	GFP derepression	UbGFP stabilizer	HEK293 cAMP cs	ERK AVP block
CCCCCOc1ccc(C(=O)N(Cc2ccco2)C2CCS(=O)(=O)C2)cc1 (stereo not given)	?	–[0.369 µM]	–	·	25.1µM	–
N#Cc1cc2c(nc1SCC(=O)Nc1nccs1)CCCCC2	?	–	–	–	20µM	–
Cc1cc(=Nc2ccc3c(c2)c(N)cc(C)[n+]3C)nc(N)n1C	–[11.4 µM]	–[9.22 µM]	–[9.22 µM]	–[9.17 µM]	–[11.4 µM]	–[11.5 µM]
CCOC(=O)N1CCC(n2c(SCC(=O)NCCC3=CCCCC3)nc3ccccc3c2=O)CC1	?	–	–	–	6.3µM	–
Cc1cccc(-c2nc(C#N)c(N3CCCCCC3)o2)c1	25µM	–	–	–	–	?
O=C(CSc1n[nH]c(=O)n1C1CC1)Nc1cc(Cl)ccc1Oc1ccccc1	?	–	–	–	13µM	?
